The sample as a whole holds a higher share of hits than the screen did.
Pf Dd2 growth: Plasmodium falciparum Dd2 growth inhibition. P. falciparum Dd2 growth, SYBR Green, 72 h. Potency, µM (titrated, usually from 28.9 µM), inactives show at the top dose activity, negative = inhibition, actives largely listed as inhibitors. 4.3% of 120,000 active. AID 1347417; active = well fitted inhibition curve with a large enough effect;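 also: plate controls were DMSO vehicle for no effect and reference drug for full effect; nearly all actives have a fitted effect of over 65% in size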
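Readout: SYBR Green fluorescence, 485 nm excitation, 535 nm emission, after ~16 h lysis at 37C. Before that, Dd2-infected red cells (2.5% hematocrit) grew 72 h with compound, 29 uM top final concentration.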
An asterisk follows results filed as active; i = inactive; [ ] = remark or other dose. Potency is read from the fitted curve at half-maximal effect.

SMILES	Pf Dd2 growth
Cc1ccc(-n2nc(C)c(C(=O)NCCCN3CCN(c4ccc(F)cc4)CC3)c2-n2cccc2)cc1	i
COCC[C@]1(O)CCN(C(=O)CCc2nc(-c3ccco3)no2)C[C@H]1C	0%
Cc1cc2cc(-c3c(C)noc3C)nc(NC3CC3)c2o1	-9%[44.1 µM]
Cc1ccc(CN2CCSc3ccc(C(=O)N4CCN(c5cc(C)ccc5C)CC4)cc32)cc1	11µM*
CCn1c2ccccc2c2nnc(N3CCN(c4cccc(Cl)c4)CC3)nc21	-4%
Cc1c(C)n(Cc2ccccc2)c2ccc(C(=O)N3CCN(c4ccc(F)cc4)CC3)cc12	16%
CCN1C(=O)C2CC3(CCN(C(=O)c4c(C)noc4C)CC3)CN2C1=O (centres undefined)	12%
COc1ccc(CN2C=C(C(=O)O)C(C)=NS2(=O)=O)cc1F	-12%
Cc1c(CNCCCc2ccccc2)c(C(=O)O)c(C)n1Cc1cccc(Cl)c1	8.9µM*
O=C(NCc1nnc2cc(-c3nc(C4CC4)no3)ccn12)C1CC1	-24%
COc1ccc(CN2C(=O)COC[C@H]2C(=O)NCC2CC2)c(OC)c1	2%
Cc1cnc(C2CCC2)n1CCNS(=O)(=O)c1ccccc1	i
Cc1cc(C)c(CN2CCCC23Cc2ccccc2CNC3=O)c(C)c1 (centres undefined)	-5%
O=C(COc1ccccc1)Nc1sc2c(c1C(=O)Nc1ccccc1)CCCCC2	25%
CCn1cc(CN2CCCCCCNC(=O)[C@@H]3CCC[C@@H]32)cn1	i
Cn1c([C@H]2CCN(S(=O)(=O)c3ccc(F)cc3)C2)nc2ccccc21	i
COc1ccc(C(=O)N2CCc3nnc([C@@H]4C[C@@H](O)CN4C)n3CC2)cn1	-2%
NC(=O)CCNC(=O)C1=C[C@@H](NC(=O)c2cccc(F)c2)[C@@H](O)[C@H](O)C1	-11%[44.1 µM]
COc1ccc(S(=O)(=O)c2c(Nc3cccc(C)c3C)sc(C(=O)c3ccccc3)c2N)cc1	10µM*
CC(C)C(=O)N1CCC2(CC1)N(c1ccccc1)C(=O)CS2(=O)=O	-26%
CC1=Nc2cc(C(=O)NC3CCCC3)ccc2Sc2ccc(Cl)cc21	11µM*
O=C(C1CC1)N1CCN2C(=O)N(Cc3ccc(F)cc3)C[C@H]2C1	27%[44.1 µM]
CCc1cccc(CC)c1NC(=O)c1ccc2c(c1)CCN2S(=O)(=O)c1ccccc1	7%
CCOc1ccc(NC(=O)CSc2nnc(NC(=O)Nc3ccccc3)s2)cc1	29%
Cc1ccc(-c2cc3c(=O)n(CCNC(=O)Cc4c[nH]c5ccccc45)ccn3n2)c(C)c1	10µM*
SMILES	Pf Dd2 growth
COc1ccc(C(=O)N2CCCC(c3nc(-c4ccccc4)no3)CCNC(=O)CC2)c(OC)c1 (centres undefined)	7.1µM*
O=C(COc1cccc(-c2nnc3n2CCCC3)c1)N1CCN(c2ccccc2F)CC1	5µM*
CCCCC(=O)Nc1ccc(NC(=O)CCCN2CCCC2=O)cc1	-17%
CC(=O)NC[C@@H]1C=C(C)[C@H](Cc2nnc(-c3cncn3C)o2)C[C@H]1C(C)C	0%[44.1 µM]
COc1ccc(CNC(=O)N2CCC(OC3CCN(S(C)(=O)=O)CC3)CC2)cc1	i
CC(C)[C@@H](N)C(=O)N1CCC(Oc2ccccc2F)(C(=O)O)CC1	-23%
CN1C(=O)CS(=O)(=O)C12CCN(C(=O)c1cc(F)cc(F)c1)CC2	3%
Cc1ccc(NC(=O)CCn2ccn3nc4c(c3c2=O)CCCC4)cc1	i
CCCn1ncc(C(=O)N2C[C@H](CO)C[C@H](CN3CCCC3)C2)c1C	-2%
COc1ccccc1OCCNC(=O)C1(C)CCCCC(=O)N1 (centres undefined)	-1%
COc1ccc(CCc2nc3nccc(-c4cc(OC)c(OC)c(OC)c4)n3n2)cc1	-14%
Cc1ccc(-c2nc(C(=O)N3CCN(c4ccc(C)cc4)CC3)no2)cc1	9%
CCCCn1cc(S(=O)(=O)c2cc(C)ccc2C)c(=O)c2cc(F)c(N3CCC(C)CC3)cc21	46%
O=C(NCCCN1CCN(c2ccc(F)cc2)CC1)Nc1ccccc1Cl	7.9µM*
Cc1cccn2c(CNC3CCC4(CCNCC4)CC3)cnc12	8%
CCN1CCN(CCCNC(=O)Cn2c(-c3cccs3)cc3ccccc32)CC1	-17%
Cc1c(Cl)cc(C(=O)N2CCC[C@H]2C(=O)N2CCOCC2)cc1Cl	-22%
CC(NC(=O)C1CCCO1)C(=O)N1CCN(c2ccccn2)CC1 (centres undefined)	-6%
COc1ccc(N2CC3CCC(C2)N3Cc2cccc(-c3cccnc3)c2)cc1	11µM*
O=C(NCc1ccncc1)C1CCc2nc(N3CCN(C(=O)C4CCC4)CC3)sc2C1 (centres undefined)	i
COc1ccc(NC(=O)C2CC(=O)N(c3n[nH]c4cccc(F)c34)C2)cc1Cl (centres undefined)	-1%

High-throughput results (PubChem)
